According to PubChem BioAssay AID1721 (National Center for Advancing Translational Sciences (NCATS), 2009):
The whole screen tested about 290,000 compounds, of which about 1,100 (0.38%) were called active. For the sample, actives were picked, then their nearest neighbours and some compounds at random. Values without a mark were called inactive. The call rests on the fitted dose curve; in most records, active means well fitted inhibition curve with a large enough effect; inconclusive means small, poorly fitted or top-dose-only effect, or another doubt; inactive means no such curve, though single readings can be large or run the other way.

The compounds below were run against Pyruvate kinase (Leishmania mexicana) (UniProt Q27686) (assay: qHTS Assay for Inhibitors of Leishmania Mexicana Pyruvate Kinase (LmPK)). Settings: purified LmPK, Kinase-Glo ATP luminescence, 1 h; series mostly up to 57.5 µM; activity change, negative = inhibition: at the top concentration.
Method in brief: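 In 50 mM imidazole pH 7.2 with 7 mM MgCl2, LmPK (0.1 nM) turned over PEP (0.5 mM) and ADP (0.1 mM) for 1 h at room temperature. Luciferase read-out of ATP.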
On the % scale 0 is the no-effect control and ±100 the full control effect; potency means the concentration at half of the fitted maximal effect.

Sequence of Pyruvate kinase (Leishmania mexicana) (Q27686 whole entry, looked up): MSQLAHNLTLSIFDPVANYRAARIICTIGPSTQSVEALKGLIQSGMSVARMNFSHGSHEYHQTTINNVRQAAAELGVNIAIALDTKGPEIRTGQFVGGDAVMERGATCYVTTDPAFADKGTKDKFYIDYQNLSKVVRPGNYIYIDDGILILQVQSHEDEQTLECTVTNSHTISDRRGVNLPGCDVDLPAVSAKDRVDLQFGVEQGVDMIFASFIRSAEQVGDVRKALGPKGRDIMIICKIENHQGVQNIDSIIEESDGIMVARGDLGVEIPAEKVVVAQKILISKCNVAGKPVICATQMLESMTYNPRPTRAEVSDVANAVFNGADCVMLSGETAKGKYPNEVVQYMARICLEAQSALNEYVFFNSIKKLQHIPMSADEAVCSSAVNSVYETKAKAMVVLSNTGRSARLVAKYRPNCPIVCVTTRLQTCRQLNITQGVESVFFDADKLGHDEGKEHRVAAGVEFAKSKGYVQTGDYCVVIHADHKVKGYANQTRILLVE

Going from `COc1cccc(NC(=O)[C@H](Cc2c[nH]c3ccccc23)NC(=O)[C@@H]2Cc3ccccc3CN2)c1` to `COc1ccc2oc(-c3cccc(NC(=O)CSc4ccc(Cl)cc4)c3)nc2c1`, the “activity change, negative = inhibition” value falls from 6.25% to 1.44%.

Compared with `COc1cc(C(=O)N/C(=C\c2cn(C)c3ccccc23)C(=O)N2CCOCC2)cc(OC)c1OC`, `COc1cc2c(C(=O)N(C)c3cc(Cl)ccc3OC)cn(C)c(=O)c2cc1OC` is higher in “activity change, negative = inhibition” value: -3.61% for the first, 1.4% for the second.

Going from `COc1cnc(-c2ccccn2)nc1Oc1ccc(C(C)(C)C)cc1` to `COc1ccc(Cc2nc(-c3ccccn3)no2)cc1OC`, the “activity change, negative = inhibition” value rises from 1.88% to 2.13%.

Compared with `C(=N\N1CCN(c2ccccn2)CC1)/C1=C(N2CCOCC2)C(=C/c2ccccc2)/CC1`, `N#C/C(=C\C1=C(N2CCOCC2)C(=C\c2ccccc2)/CC1)C(=O)Nc1ccccc1F` is lower in “activity change, negative = inhibition” value: 0.842% for the first, -21.5% for the second.

Going from `CC1CCC2CCCCC2N1C(=O)c1cc([N+](=O)[O-])cc([N+](=O)[O-])c1` (configuration not stated) to `Cc1cccc(NC(=O)c2cc(S(=O)(=O)N3CCC4(CC3)OCCO4)ccc2F)c1`, the “activity change, negative = inhibition” value falls from -2.35% to -12.3%.

First: CCCS(=O)(=O)N1CCN=C1SCc1cccc(F)c1
Second: O=S(=O)(c1ccc(F)cc1)N1CCN=C1SCc1cccc(F)c1
The “activity change, negative = inhibition” value of the first is higher: -2.88% for the first, -5% for the second.

First: COc1ccc(-c2nc3cc([N+](=O)[O-])ccc3o2)cc1OC
Second: COc1ccc(NC(=O)c2cc(-c3ccc(C)cc3)on2)cc1
The “activity change, negative = inhibition” value of the first is higher: 3.94% for the first, 0.318% for the second.

Going from `COc1nc(-c2ccc(Cl)cc2)ccc1-c1noc(-c2cccs2)n1` to `COc1ccc(C2=NOC3(CC(=O)N(c4ccc(C)cc4)C3=O)C2)cc1` (configuration not stated), the “activity change, negative = inhibition” value falls from 2.05% to 1.45%.

Going from `C=CCOc1ccc(C(=O)Nc2ccccc2C(=O)N2CCCC2)cc1` to `Cc1cccc(NC(=O)C2CCCN(C(=O)Nc3ccc(F)cc3)C2)c1C` (configuration not stated), the “activity change, negative = inhibition” value falls from 3.25% to 1.61%.

Compared with `COC(=O)c1ccc(C23CC4(C2)[C@H](CN(Cc2cccnc2)[C@@H]4c2ccccc2)C3c2ccc(Cl)nc2)cc1` (some centres not stated), `CC(=O)Oc1cccc(C(=O)Nc2ccccc2NC(=O)c2cccc(OC(C)=O)c2)c1` is lower in “activity change, negative = inhibition” value: 4.28% for the first, -0.0951% for the second.

First: CC(=O)Nc1ccc(NC(=O)CN2C(=O)COc3ccc(S(=O)(=O)N4CCCCC4)cc32)cc1
Second: O=C(Nc1cccc(S(=O)(=O)Nc2ccc(Cl)cc2)c1)c1ccc2c(c1)OCCO2
The “activity change, negative = inhibition” value of the first is lower: -9.76% for the first, 2.39% for the second.

First: COc1ccccc1CN1CCNC(=O)C1CC(=O)N(C)CC1CCOCC1 (configuration not stated)
Second: O=C(O)CCN=C1CCc2ccccc2N1
The “activity change, negative = inhibition” value of the first is higher: 7.5% for the first, -0.35% for the second.

Compared with `Cc1nc(NC(=O)c2ccc3c(c2)OCCO3)ccc1Br`, `Cc1ccc(O)c(/C=N/NC(=O)COc2ccc3c(C)cc(=O)oc3c2)c1` is higher in “activity change, negative = inhibition” value: -11.3% for the first, 3.6% for the second.

`CSc1cccc(NC(=S)N(C(C)C)C(C)c2ccccn2)c1` (configuration not stated) was tested, and the “activity change, negative = inhibition” value was 7.92%.

For `O=C1Nc2ccc(Br)cc2/C1=N/N=C/C1=C(N2CCOCC2)C(=C\c2ccccc2)/CC1`, the Potency was 14.1 µM (active).
With `COc1cccc(-c2nc3cc(C)ccc3o2)c1` the Potency was 14.1 µM (active).
For `c1ccc(-c2noc(-c3cccs3)n2)nc1`, the Potency was 11.2 µM (active).
For `S=c1[nH]ccn1-c1ccc(Cl)cc1`, the Potency was 25.1 µM (active).
In the case of `COc1ccc(C2=Nc3cc(C)ccc3OC2)cc1`, the Potency is reported as 11.2 µM (active).
In the case of `O=C(Nc1ccc(Cl)cn1)c1ccc2c(c1)OCCO2`, the Potency is reported as 28.2 µM (active).

Going from `CCCCCCCC1=Cc2ccc(F)cc2C(C(C(=O)OC)C(=O)OC)N1C(=O)OC` (configuration not stated) to `COC(=O)C(C(=O)OC)C1c2ccccc2C=C(C2CC2)N1C(=O)OC` (configuration not stated), the activity change, negative = inhibition falls from -1.7% [at 11.5 µM] to -6.03% [at 11.5 µM].

First: C=CCN1c2ccccc2[C@]23C[C@@H](C(=O)OC)N(S(=O)(=O)c4ccc([N+](=O)[O-])cc4)C2=NC(C(=O)OC)=C(C(=O)OC)[C@H]13
Second: COC(=O)C1=C(C(=O)OC)[C@@H]2Nc3ccccc3[C@@]23C[C@@H](C(=O)OC)N(S(=O)(=O)c2ccc([N+](=O)[O-])cc2)C3=N1
The activity change, negative = inhibition of the first is lower: -3.12% [at 11.5 µM] for the first, -0.378% [at 11.5 µM] for the second.
